According to ChEMBL document CHEMBL3988442, “University of Dundee, Small-Polar-MMV Screening Library” (2021):
Measured potencies and affinities stand elsewhere.

Target: Protein translocase subunit SecA (Escherichia coli (strain K12)) (UniProt P10408)
Assay: Assay to Identify E. coli SecA ATPase Inhibitors
Assay type: functional
Design: scale not given: direction of the effect not stated beside the values
Details: 30 µM

Protein translocase subunit SecA (Escherichia coli (strain K12)), sequence (P10408 whole entry): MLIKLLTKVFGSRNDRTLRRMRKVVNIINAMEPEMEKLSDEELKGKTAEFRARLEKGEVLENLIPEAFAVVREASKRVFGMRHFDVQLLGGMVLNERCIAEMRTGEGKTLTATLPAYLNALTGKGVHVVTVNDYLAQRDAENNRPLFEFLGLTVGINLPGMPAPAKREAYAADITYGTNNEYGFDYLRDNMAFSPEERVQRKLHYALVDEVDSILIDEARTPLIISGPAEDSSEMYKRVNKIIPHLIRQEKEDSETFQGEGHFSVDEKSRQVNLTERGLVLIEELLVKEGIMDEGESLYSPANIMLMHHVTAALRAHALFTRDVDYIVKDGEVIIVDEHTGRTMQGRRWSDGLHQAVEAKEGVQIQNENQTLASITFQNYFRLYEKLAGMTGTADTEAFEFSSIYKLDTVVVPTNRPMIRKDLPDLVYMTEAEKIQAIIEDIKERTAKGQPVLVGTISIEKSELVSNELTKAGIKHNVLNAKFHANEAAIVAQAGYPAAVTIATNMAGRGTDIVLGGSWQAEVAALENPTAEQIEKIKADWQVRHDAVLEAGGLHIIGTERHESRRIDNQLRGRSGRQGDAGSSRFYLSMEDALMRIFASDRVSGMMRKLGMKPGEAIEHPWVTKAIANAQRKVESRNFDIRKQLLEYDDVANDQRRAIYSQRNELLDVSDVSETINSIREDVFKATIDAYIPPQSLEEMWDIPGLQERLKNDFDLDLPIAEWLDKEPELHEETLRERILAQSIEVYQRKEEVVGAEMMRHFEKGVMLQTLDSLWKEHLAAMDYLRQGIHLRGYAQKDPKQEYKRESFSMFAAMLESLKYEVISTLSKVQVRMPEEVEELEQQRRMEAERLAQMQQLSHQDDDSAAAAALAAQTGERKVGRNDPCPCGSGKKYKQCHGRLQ

| SMILES | Percent Effect |
| --- | --- |
| CCc1noc(C(C)N2CCN(Cc3nnc(C4CC4)o3)CC2)n1 (centres undefined) | -3.4% |
| CN(C)CCN1CCCC12CCN(C(=O)c1cnccn1)CC2 | -2.79% |
| CC(C)(C)c1n[nH]c(C2CN(C(=O)CCc3cscn3)CCO2)n1 (centres undefined) | -2.17% |
| Cc1nn2cccnc2c1C(=O)N1CCCC(n2ccnc2)C1 (centres undefined) | 0.231% |
| Cc1ccc2oc(C(=O)N3CCCC(c4noc(C)n4)C3)cc2n1 (centres undefined) | -2% |
| CN1CC(c2ccccc2)CC12CCN(C(=O)c1c(Cl)cnn1C)CC2 (centres undefined) | -3.22% |
| O=C(NCC1CC1)C1CCC2(CCN(C(=O)c3ccccn3)CC2)O1 (centres undefined) | -3.07% |
| CC(C)CN1CCN(C(=O)NCc2cccnc2-n2cccn2)CC1 | -3.93% |
| Fc1ccc(-c2n[nH]cc2-c2ccnc(NCCN3CCCC3)n2)cc1 | -1.15% |
| NCc1cn(-c2ccccc2C(=O)NCc2ccccc2)cn1 | -2.27% |
| CC(C)CCC(=O)NC(C)c1nnc2n1CCCCC2 (centres undefined) | -1.02% |
| CC(=O)N1CCCC1c1cc(N2CCN(C3CCCC3)CC2)cc(C)n1 (centres undefined) | -0.907% |
| O=C1CCC(C(=O)NCc2nn(-c3ccccc3)c3c2CCC3)CN1 (centres undefined) | -6.78% |
| COc1ccc(CNCc2ccc(N3CCCCC3)nc2)cc1OC | 0.873% |
| CN1CC(=O)N(c2cnn(C)c2)CC12CCN(C(=O)c1ccsc1)C2 (centres undefined) | -5.41% |
| CCN(C)c1ncnc2c1CCN(Cc1ccc(OC)cc1)CC2 | -4.72% |
| CCOc1ncccc1CNC(=O)Nc1ccc(N(C)C)nc1 | -5.71% |
| Cc1nc(C)n(CC2CN(CCOCC(F)(F)F)CCO2)n1 (centres undefined) | -1.11% |
| CN(CCNC(=O)c1scnc1Cl)c1ccccc1 | -1.49% |
| Cc1[nH]ncc1C(=O)N1CCN(CC(O)C(C)(C)C)CC1 (centres undefined) | -2.19% |

| SMILES | Percent Effect |
| --- | --- |
| CCn1ccnc1CNCC1CCCN1c1cc(NC)ncn1 (centres undefined) | -2.03% |
| Cc1[nH]c2ccccc2c1-c1ccnc(NCCN2CCOCC2)n1 | -1.25% |
| COc1cc(S(=O)(=O)N2CCCc3ccccc32)cc(C(=O)O)c1OC | -5.67% |
| CN(C)C[C@H]1OC[C@@H]2CCN(S(=O)(=O)c3cccs3)C[C@@H]21 | -10.2% |
| COc1ccc(OC)c(C2CCN(Cc3nc(C)n4ccccc34)C2)c1 (centres undefined) | -4.56% |
| Cc1cccc(C(=O)N2C[C@@H](OCc3cccnc3)[C@H]3OCCC[C@@H]32)n1 | -3.43% |
| Cc1ccc(Cl)cc1N1CCC(CNC(=O)CCn2ccnn2)C1 (centres undefined) | -2.11% |
| CC(C(=O)N1CCCC1)N1CCC(c2nccn2CC2CCC2)CC1 (centres undefined) | -7.94% |
| O=C(CSc1ccc(F)c(F)c1)NS(=O)(=O)c1ccc2c(c1)OCCO2 | -1.98% |
| CCCc1cc(C(=O)N2CCOC(c3nc(-c4cccs4)no3)C2)no1 (centres undefined) | -3.79% |
| O=C(Nc1ccccc1)C1=CC2(CCNCC2)c2ccccc21 | -2.8% |
| CCCn1nc2c(cc1=O)CN(CC(=O)Nc1ccncc1)CC2 | -3.45% |
| c1ccc(CNC2CCc3ncnn3C2)nc1 (centres undefined) | 0.311% |
| Cc1n[nH]c(=O)c2c(NC(=O)CN3CCCC(C(F)(F)F)C3)oc(C)c12 (centres undefined) | 2.19% |
| CCn1c(C)cc(C(=O)N2CCCC(n3nc(C)nc3C)C2)c1C (centres undefined) | -5.54% |
| N#Cc1ccccc1OCCN1CCn2c(nnc2C2CC2)C1 | 1.03% |
| O=C(NCCC1=CCCCC1)C1CCN(c2ccc3nncn3n2)CC1 | -2.89% |
| c1ccc(-c2cnc(CNC3CCCN(c4cccnn4)C3)o2)cc1 (centres undefined) | -1.65% |
| COc1ccc(C(=O)N2CC[C@H](CO)[C@H](O)C2)c(C)c1 | -7.05% |
